Test results: PubChem BioAssay (Tox21)
Unmarked numbers belong to inactive results. Results filed as inconclusive are left out. Entries that show only a call come without a potency. Active and inactive are the calls of the source. The call rests on the fitted dose curve.

Legend:
[1] = biological target: Acetylcholinesterase (Homo sapiens) (UniProt P22303); test: Acetylcholinesterase (AChE) small molecule antagonists: colormetric cell-based qHTS assay (AID 1347395); further: nearly all actives have a fitted effect of over 30% in size
How it was run: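 SH-SY5Y cells, plated overnight at 37 C, were exposed to compounds for 30 min at 37 C and 5% CO2. Acetylthiocholine plus DTNB was then added, and thiocholine from endogenous AChE was quantified colorimetrically after 90 min at 37 C.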

[2] = biological target: Acetylcholinesterase (Homo sapiens) (UniProt P22303); test: Acetylcholinesterase (AChE) small molecule antagonists: enzyme-based qHTS assay (AID 1347397); conditions: Potency: AChE enzyme activity inhibition; outcome: AChE enzyme activity inhibition; further: nearly all actives have a fitted effect of over 55% in size; further: potency means the concentration at half of the fitted maximal effect
How it was run: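 Colorimetric DTNB readout of acetylthiocholine hydrolysis, 10 min at room temperature, after 30 min room-temperature exposure of 50 mU/mL recombinant human enzyme to compound; DMSO vehicle control.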

[3] = biological target: Acetylcholinesterase (Homo sapiens) (UniProt P22303); test: Acetylcholinesterase (AChE) small molecule antagonists: fluorescence cell-based qHTS assay (AID 1347398); conditions: Potency: AChE activity; outcome: AChE activity; further: nearly all actives have a fitted effect of over 50% in size
How it was run: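 Cellular AChE activity read as thiocholine from acetylthiocholine hydrolysis, detected by Thiolite Green fluorescence at 490/520 nm after 40 min at room temperature. Compounds were pre-incubated 30 min at 37 C on adherent SH-SY5Y cells.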

[4] = biological target: Acetylcholinesterase (Homo sapiens) (UniProt P22303); test: Acetylcholinesterase (AChE) small molecule antagonists: enzyme-based qHTS assay with human liver microsomes (AID 1347399); conditions: Potency: qHTS inhibition; outcome: qHTS inhibition; further: nearly all actives have a fitted effect of over 60% in size
How it was run: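 Recombinant human AChE (50 mU/mL in the enzyme mix) and human liver microsomes (0.25 mg/mL final) were preincubated with compound and NADPH (0.25 mg/mL final) for 30 min at 37 C. Acetylthiocholine/DTNB was then added; thiocholine was read colorimetrically after 10 min at room temperature.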

Acetylcholinesterase (Homo sapiens), sequence (P22303 whole entry, looked up): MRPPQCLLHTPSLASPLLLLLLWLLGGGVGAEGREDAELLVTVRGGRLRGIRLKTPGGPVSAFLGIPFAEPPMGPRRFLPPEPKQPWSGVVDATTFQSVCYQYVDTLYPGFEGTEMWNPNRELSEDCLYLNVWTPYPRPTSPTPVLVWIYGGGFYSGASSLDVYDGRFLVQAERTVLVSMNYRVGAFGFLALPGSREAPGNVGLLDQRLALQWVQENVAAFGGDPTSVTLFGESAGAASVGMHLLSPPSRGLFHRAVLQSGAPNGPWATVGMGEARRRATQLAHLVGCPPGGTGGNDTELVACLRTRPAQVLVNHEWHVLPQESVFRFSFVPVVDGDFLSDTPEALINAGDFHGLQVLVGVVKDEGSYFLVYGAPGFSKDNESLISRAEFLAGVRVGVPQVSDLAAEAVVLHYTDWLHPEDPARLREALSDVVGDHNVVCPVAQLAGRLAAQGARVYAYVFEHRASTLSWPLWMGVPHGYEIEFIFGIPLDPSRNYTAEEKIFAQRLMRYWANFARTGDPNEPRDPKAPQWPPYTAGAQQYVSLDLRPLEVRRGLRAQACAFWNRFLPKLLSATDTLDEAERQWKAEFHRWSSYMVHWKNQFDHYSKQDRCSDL

Row | SMILES | Potency [1] | Potency [2] | Potency [3] | Potency [4] | activity, negative = inhibition [1] | activity change, negative = inhibition [2] | activity change, negative = inhibition [3] | activity change, negative = inhibition [4]
1 | CC1CC(=O)CC(C)(C)C1 (stereo not drawn) | inactive | inactive | inactive | inactive |  |  |  | 
2 | CCCCC(CC)CN (stereo not drawn) | inactive | inactive | inactive | inactive |  |  |  | 
3 | CC(=O)CCc1ccc(O)cc1 | inactive | inactive | inactive | inactive |  |  |  | 
4 | Cc1cc(CC(=O)O)c(C)n1-c1ccc(Cl)cc1 | inactive | inactive | inactive | inactive |  |  |  | 
5 | O=S(=O)(O)c1cc(I)c(O)c2ncccc12 | inactive | inactive | inactive | inactive |  |  |  | 
6 | O=C(O)c1cccc(C(F)(F)F)c1 | inactive | inactive | inactive | inactive |  |  |  | 
7 | CC(=O)CC(N)=O | inactive | inactive | inactive | inactive |  |  |  | 
8 | CCCCCCCC/C=C\CCCCCCCC(=O)N(C)CC(=O)O | inactive | 63.3 µM (active) | inactive | inactive |  |  |  | 
9 | CCOc1ccc2ccccc2c1C(=O)N[C@@H]1C(=O)N2[C@@H]1SC(C)(C)[C@@H]2C(=O)O | inactive | inactive | inactive | inactive |  |  |  | 
10 | NCCC(O)(P(=O)(O)O)P(=O)(O)O | inactive | inactive | inactive | inactive |  |  |  | 
11 | CC1=NS(=O)(=O)c2cc(Cl)ccc2N1 | inactive | inactive | inactive | inactive |  |  |  | 
12 | C=C[Si](C)(C)O[Si](C)(C)C=C | inactive | inactive | inactive | inactive |  |  |  | 
13 | Cc1cc(N)c(S(=O)(=O)O)cc1Cl | inactive | inactive | inactive | inactive |  |  |  | 
14 | NCc1ccccc1 | inactive | inactive | inactive | inactive |  |  |  | 
15 | CCOC(=O)C(C)O (stereo not drawn) | inactive | inactive | inactive | inactive |  |  |  | 
16 | Cc1cccc(C)n1 | inactive | inactive | inactive | inactive |  |  |  | 
17 | Nc1nc(-c2ccccc2)c(Br)c(=O)[nH]1 | inactive | inactive | inactive | inactive |  |  |  | 
18 | CC(S)C(C)S (stereo not drawn) | inactive | inactive | inactive | inactive |  |  |  | 
19 | NCC[C@H](O)C(=O)N[C@@H]1C[C@H](N)[C@@H](O[C@H]2O[C@H](CN)[C@@H](O)[C@H](O)[C@H]2O)[C@H](O)[C@H]1O[C@H]1O[C@H](CO)[C@@H](O)[C@H](N)[C@H]1O |  |  |  |  | -3.35% [at 0.435 µM] | 0.773% [at 0.435 µM] | 5.79% [at 0.439 µM] | -1.18% [at 0.435 µM]

Row | SMILES | Potency [1] | Potency [2] | Potency [3] | Potency [4] | activity, negative = inhibition [1] | activity change, negative = inhibition [2] | activity change, negative = inhibition [3] | activity change, negative = inhibition [4]
20 | O=C(Nc1ccc(Oc2ccc(Cl)cc2)c(Cl)c1)c1cc(I)cc(I)c1O | inactive | inactive | inactive | inactive |  |  |  | 
21 | CC(=O)O[C@@H]1C[C@@H]2CC[C@@]1(C)C2(C)C | inactive | inactive | inactive | inactive |  |  |  | 
22 | CN(C)CCN1CCN(c2cccc(Cl)c2)C1=O | inactive | inactive | inactive | inactive |  |  |  | 
23 | CC(C)=CCNc1ncnc2c1ncn2[C@@H]1O[C@H](CO)[C@@H](O)[C@H]1O | inactive | inactive | inactive | inactive |  |  |  | 
24 | CC(=O)Nc1cccc(C)c1 | inactive | inactive | inactive | inactive |  |  |  | 
25 | CCOC(=O)c1ccccc1O | inactive | inactive | inactive | inactive |  |  |  | 
26 | CCC1(CO)COCOC1 | inactive | inactive | inactive | inactive |  |  |  | 
27 | CC(C)C1CCC(C(=O)N[C@H](Cc2ccccc2)C(=O)O)CC1 (stereo partly drawn) | inactive | inactive | inactive | inactive |  |  |  | 
28 | Cc1ccccc1N=C(N)N=C(N)N | inactive | inactive | inactive | inactive |  |  |  | 
29 | C=CC1CC2C=CC1C2 (stereo not drawn) | inactive | inactive | inactive | inactive |  |  |  | 
30 | CCCCC(CC)COCCO (stereo not drawn) | inactive | inactive | inactive | inactive |  |  |  | 
31 | CC/C=C\C/C=C\C/C=C\CCCCCCCC(=O)OC | inactive | inactive | inactive | inactive |  |  |  | 
32 | C=C(C)C(=O)OCCC(F)(F)C(F)(F)C(F)(F)C(F)(F)C(F)(F)C(F)(F)F | inactive | inactive | inactive | inactive |  |  |  | 
33 | O=C1C(=O)c2ccccc2C(O)=C1C1CCC(c2ccc(Cl)cc2)CC1 (stereo not drawn) | inactive | inactive | inactive | inactive |  |  |  | 
34 | CC(C)C(O)C(C)(C)CO (stereo not drawn) | inactive | inactive | inactive | inactive |  |  |  | 
35 | Cc1ccc(S)cc1 | inactive | inactive | inactive | inactive |  |  |  | 
36 | CCN(C(=O)N(CC)c1ccccc1)c1ccccc1 | inactive | inactive | inactive | inactive |  |  |  | 
37 | CC[C@H]1OC(=O)[C@H](C)[C@@H](O[C@H]2C[C@@](C)(OC)[C@@H](O)[C@H](C)O2)[C@H](C)[C@@H](O[C@@H]2O[C@H](C)C[C@H](N(C)C)[C@H]2O)[C@](C)(OC)C[C@@H](C)C(=O)[C@H](C)[C@@H](O)[C@]1(C)O | inactive | inactive | inactive | inactive |  |  |  | 
